Common to all, as to assay: NCI-60 one-dose screen, 48 h (100 = growth as untreated, 0 = no growth, -100 = all killed)
The subject of one experiment is NCI-H23 lung. To be noted: 10 µM unless noted.
A further experiment concerns NCI-H226 lung. To be noted: 10 µM unless noted.
The subject of a further experiment is NCI-H322M lung. To be noted: 10 µM unless noted.
In a further experiment the test system is NCI-H460 lung. Particulars: 10 µM unless noted.
Another experiment has as its system HOP-92 NSCLC. To be noted: 10 µM.
The test system of another experiment is NCI-H522 lung. Particulars: 10 µM.
Another experiment relates to A549/ATCC NSCLC. To be noted: 10 µM unless noted.
Another experiment deals with 786-0 renal. To be noted: 10 µM unless noted.
In the next experiment the test system is DU-145 prostate. To be noted: 10 µM unless noted.
The next experiment deals with K-562 leukemia. To be noted: 10 µM unless noted.
For another experiment, the system named is MDA-MB-231 breast. To be noted: 10 µM unless noted.
For the next experiment, the system named is RXF 393 renal. Particulars: 10 µM unless noted.
Another experiment concerns SF-268 CNS. Particulars: 10 µM unless noted.
For the next experiment, the system named is SF-295 CNS. Particulars: 10 µM unless noted.
For another experiment, the system named is SF-539 CNS. Particulars: 10 µM unless noted.
A further experiment deals with UACC-257 melanoma. To be noted: 10 µM unless noted.
The next experiment relates to M14 melanoma. To be noted: 10 µM unless noted.
In the next experiment the test system is COLO 205 colon. Particulars: 10 µM unless noted.
For another experiment, the system named is MALME-3M melanoma. Particulars: 10 µM unless noted.

About 83,000 compounds went through this panel and 20% of them were active in at least one assay; those are over-represented in the sample as a whole.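 Activity criterion: percent growth below 10, measured after cells in 96-well plates were exposed to a single compound concentration for 48 hours.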 Unmarked numbers belong to inactive results. Activity calls are given as the source filed them.

`Cc1nnc(-c2cc3c(ccc4ccccc43)oc2=O)c2cn(-c3ccc(Cl)cc3)nc12`: the growth in the experiment with NCI-H23 lung was 86.9%; in the experiment on NCI-H226 lung, 92%; in the experiment on NCI-H322M lung it was 98.8%; in the experiment with NCI-H460 lung it was 94.5%; with HOP-92 NSCLC it was 85.9%; in the experiment with NCI-H522 lung, 81.2%. In addition, the growth is 95.2% in the experiment with A549/ATCC NSCLC; 97.5% in the experiment on 786-0 renal; 107% in the experiment with DU-145 prostate; 80.6% in the experiment with K-562 leukemia; 77.5% in the experiment on MDA-MB-231 breast; 103% in the experiment on RXF 393 renal. The growth in the experiment on SF-268 CNS is 87.3%; in the experiment with SF-295 CNS, 95.9%; in the experiment on SF-539 CNS, 114%; in the experiment on UACC-257 melanoma it was 109%; in the experiment on M14 melanoma, 98.1%.

For the molecule `C/C(=N\Nc1ccc(Cl)cn1)c1ccc2ccccc2n1`, the growth is 21% with NCI-H23 lung; -5.19% (active) with NCI-H226 lung; 16.4% in the experiment with NCI-H322M lung; 3.21% (active) in the experiment on NCI-H460 lung; 34.4% in the experiment on HOP-92 NSCLC; 4.29% (active) with A549/ATCC NSCLC. The growth is 12.9% with 786-0 renal; 9.81% (active) with COLO 205 colon; 19.9% in the experiment with DU-145 prostate; 5.97% (active) with K-562 leukemia; 10.6% with MALME-3M melanoma; 31.5% with MDA-MB-231 breast. The growth with RXF 393 renal is 30.5%; with SF-268 CNS, 10.3%; with SF-295 CNS it was 2.94% (active); in the experiment on SF-539 CNS it was 3.44% (active); in the experiment with UACC-257 melanoma, -19.9% (active); in the experiment on M14 melanoma it was 0.159% (active).

As for `CCS(=O)(=O)OCCO[C@H]1Cc2cc3ccc(=O)oc3cc2OC1(C)C`, the growth with NCI-H23 lung is 105%; in the experiment on NCI-H226 lung, 98.4%; in the experiment with NCI-H322M lung it was 111%; in the experiment on NCI-H460 lung, 105%; with HOP-92 NSCLC, 103%; with NCI-H522 lung, 89.1%. Besides, the growth in the experiment on A549/ATCC NSCLC is 97.3%; with 786-0 renal, 106%; in the experiment on DU-145 prostate, 103%; in the experiment on MALME-3M melanoma, 105%; in the experiment on MDA-MB-231 breast, 115%; with SF-268 CNS it was 98.9%. In addition, the growth with SF-295 CNS was 101%; in the experiment with SF-539 CNS it was 100%; with UACC-257 melanoma, 97.8%; with M14 melanoma, 104%.

In the case of `CC1(C)NCCC[C@]2(C)[C@H]3CC=C4[C@@H]5C[C@](C)(COC(=O)c6ccccc6C(=O)O)CC[C@]5(C)CC[C@@]4(C)[C@]3(C)CC[C@@H]12`, the growth in the experiment on NCI-H23 lung was 66.9%; in the experiment with NCI-H226 lung, 86.5%; in the experiment on NCI-H322M lung it was 91%; in the experiment on NCI-H460 lung it was 29.7%; with HOP-92 NSCLC, 54.9%; in the experiment with NCI-H522 lung, 79%. In addition, the growth in the experiment on A549/ATCC NSCLC is 56.7%; with 786-0 renal it was 65.2%; with DU-145 prostate, 79.3%; in the experiment with MALME-3M melanoma, 66.3%; in the experiment on MDA-MB-231 breast, 84%; with SF-268 CNS, 60.7%. Moreover, the growth in the experiment with SF-295 CNS is 60.3%; in the experiment with SF-539 CNS, 66.6%; with UACC-257 melanoma, 67.8%; in the experiment on M14 melanoma, 69.3%.

Consider `COc1ccc(NC(=O)/C=C(C)/C=C/C=C(C)/C=C/C2=C(C)CCCC2(C)C)cc1`, for which the growth was 93.4% in the experiment on NCI-H23 lung; 78.2% with NCI-H226 lung; 90.8% in the experiment on NCI-H322M lung; 30.6% in the experiment with NCI-H460 lung; 62% in the experiment on HOP-92 NSCLC; 51.7% in the experiment with NCI-H522 lung. Moreover, the growth with A549/ATCC NSCLC is 39.9%; in the experiment on COLO 205 colon, 33%; in the experiment on DU-145 prostate it was 101%; in the experiment on K-562 leukemia it was 46.7%; in the experiment on MALME-3M melanoma, 68.1%; in the experiment on MDA-MB-231 breast, 38.3%. In addition, the growth with RXF 393 renal is 79.4%; in the experiment with SF-268 CNS, 81.4%; in the experiment with SF-295 CNS it was 80%; in the experiment on SF-539 CNS, 32.8%; with UACC-257 melanoma it was 87.4%.

As to `CCOC(=O)c1cc(-c2ccc(OC)cc2)[nH]c1NNC(=O)CCOC`, the growth in the experiment with NCI-H23 lung was 114%; with NCI-H226 lung, 105%; in the experiment on NCI-H322M lung, 118%; in the experiment on NCI-H460 lung, 119%; in the experiment with HOP-92 NSCLC, 73.1%; with A549/ATCC NSCLC, 99.9%. Further, the growth in the experiment on 786-0 renal is 84.3%; with COLO 205 colon, 109%; with DU-145 prostate, 108%; with K-562 leukemia it was 99.8%; with MALME-3M melanoma it was 98.4%; in the experiment on MDA-MB-231 breast it was 95%. Further, the growth in the experiment on RXF 393 renal is 104%; in the experiment on SF-268 CNS, 121%; with SF-295 CNS, 95.3%; with SF-539 CNS, 106%; in the experiment with UACC-257 melanoma, 105%.

In the case of `CCOP1(=O)CC(C)=C(Cl)C(P(=O)(O)O)C1` (stereo unspecified), the growth in the experiment with NCI-H23 lung is 93.3%; with NCI-H226 lung, 99.9%; in the experiment on NCI-H322M lung, 108%; with NCI-H460 lung, 114%; in the experiment with HOP-92 NSCLC, 89.1%; with NCI-H522 lung it was 89.7%. Besides, the growth in the experiment on A549/ATCC NSCLC was 94.8%; in the experiment on COLO 205 colon it was 110%; in the experiment with DU-145 prostate, 109%; in the experiment with K-562 leukemia, 101%; in the experiment on MALME-3M melanoma, 95.1%; with MDA-MB-231 breast it was 100%. The growth in the experiment on RXF 393 renal is 96%; in the experiment with SF-268 CNS it was 109%; in the experiment on SF-295 CNS it was 109%; in the experiment with SF-539 CNS it was 105%; with UACC-257 melanoma, 87.3%.

Consider `CCOC(=O)C1C(=O)C(=O)N(C(C)C)C1C(=O)OCC` (stereo unspecified), for which the growth in the experiment on NCI-H23 lung was 97.3%; in the experiment with NCI-H226 lung it was 100%; with NCI-H322M lung, 104%; in the experiment with NCI-H460 lung it was 106%; in the experiment on HOP-92 NSCLC it was 83%; with NCI-H522 lung, 118%. The growth in the experiment with 786-0 renal was 107%; in the experiment on COLO 205 colon, 118%; in the experiment on DU-145 prostate, 113%; with K-562 leukemia, 108%; in the experiment with MALME-3M melanoma, 92.4%; with MDA-MB-231 breast, 103%. Also, the growth is 105% in the experiment on RXF 393 renal; 99.3% in the experiment on SF-268 CNS; 98.2% with SF-295 CNS; 99.8% in the experiment on SF-539 CNS; 86.7% in the experiment on UACC-257 melanoma; 111% with M14 melanoma.

(Values after PubChem BioAssay (NCI).)
